PubChem BioAssay (EPA / NIEHS)
Some structures have more than one record in an assay (separate samples or runs), and their calls can disagree. Active and inactive are the calls of the source. Rule for the calls: active = hit-call score of the fitted dose curve at least 0.9, where 1 is the maximum; inactive = score below 0.9.

Experiments:
Settings in all cases: mRNA level, 48 h; actives raise or lower the signal
[1] = read-out: Apolipoprotein A-V (APOA5) gene, APOA5 (gene 116519); assay: LTEA_HepaRG_APOA5: Life Technologies and Expression Analysis (LTEA) Assay for Apolipoprotein A-V (APOA5) gene using HepaRG (AID 2283474)
In short: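 Concentration-response of APOA5 expression in HepaRG: eight half-log doses to 100 uM, 48 h, qRT-PCR normalized to ACTB/GAPDH/POLR2A, bidirectional fitting with 0.5% DMSO as baseline.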

[2] = read-out: Apoptosis regulator Bcl-2 (Homo sapiens) (UniProt P10415); assay: LTEA_HepaRG_BCL2: Life Technologies and Expression Analysis (LTEA) Assay for Bcl-2 gene using HepaRG (AID 2283475);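 note: BCL2 transcript by TaqMan qRT-PCR normalised to ACTB GAPDH and POLR2A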
In short: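 Plated human HepaRG cells are exposed to test chemicals for 48 h across eight concentrations from 100 uM downward in half-log steps (0.5% DMSO). BCL2 expression is then measured by qRT-PCR with housekeeping normalisation and fitted bidirectionally against vehicle.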

[3] = read-out: Bcl-2 (BID) gene, BID (gene 637); assay: LTEA_HepaRG_BID: Life Technologies and Expression Analysis (LTEA) Assay for Bcl-2 (BID) gene using HepaRG (AID 2283476)
In short: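 Cells are plated, cultured 48 h, switched to serum-free induction medium, then dosed 48 h (100 uM top, half-log steps, 0.5% DMSO). RNA is isolated and BID expression read by qRT-PCR.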

Caspase-3 (Homo sapiens) = Caspase-3 (Homo sapiens) (UniProt P42574); assay: LTEA_HepaRG_CASP3: Life Technologies and Expression Analysis (LTEA) Assay for cysteine-aspartic acid protease (CASP3) using HepaRG (AID 2283477)
Sequence of Caspase-3 (Homo sapiens) (P42574 whole entry, looked up): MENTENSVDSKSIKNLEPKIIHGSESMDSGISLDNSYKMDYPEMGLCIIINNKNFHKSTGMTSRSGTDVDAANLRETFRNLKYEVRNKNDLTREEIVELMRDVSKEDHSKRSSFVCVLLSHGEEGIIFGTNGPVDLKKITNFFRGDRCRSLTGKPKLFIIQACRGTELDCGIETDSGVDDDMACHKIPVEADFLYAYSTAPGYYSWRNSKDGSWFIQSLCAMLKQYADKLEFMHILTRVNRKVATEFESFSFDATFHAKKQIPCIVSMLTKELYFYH
In short: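 Transcript-level assay: CASP3 mRNA in human HepaRG after 48 h treatment, eight half-log concentrations from 100 uM in 0.5% DMSO, quantified by qRT-PCR.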

[4] = read-out: Cytochrome P450 (CYP24A1), CYP24A1 (gene 1591); assay: LTEA_HepaRG_CYP24A1: Life Technologies and Expression Analysis (LTEA) Assay for Cytochrome P450 (CYP24A1) using HepaRG (AID 2283478)
In short: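 Gene expression of CYP24A1 by TaqMan qRT-PCR in HepaRG after 48 h treatment, highest concentration 100 uM; activity fitted in both directions relative to DMSO vehicle.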

[5] = read-out: Cytochrome P450 (CYP1A2), CYP1A2 (gene 1544); assay: LTEA_HepaRG_CYP1A2: Life Technologies and Expression Analysis (LTEA) Assay for Cytochrome P450 (CYP1A2) using HepaRG (AID 2283479);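 for AC50: TaqMan qRT-PCR transcript level normalized to ACTB GAPDH and POLR2A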
In short: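 In duplicate wells, HepaRG cultures maintained in 0.5% DMSO were treated 48 h across an 8-point, half-log series topping at 100 uM; phenobarbital (1 mM) served as induction control. Expression was read by qRT-PCR.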

[6] = read-out: cysteine-aspartic acid protease (CASP8), CASP8 (gene 841); assay: LTEA_HepaRG_CASP8: Life Technologies and Expression Analysis (LTEA) Assay for cysteine-aspartic acid protease (CASP8) using HepaRG (AID 2283480)
In short: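 Concentration-response in duplicate up to 100 uM (half-log steps, 0.5% DMSO) on differentiated HepaRG cultures for 48 h. Expression change of CASP8 mRNA is determined by TaqMan qRT-PCR with housekeeping-gene normalization.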

[7] = read-out: Cytochrome P450 (CYP2B6), CYP2B6 (gene 1555); assay: LTEA_HepaRG_CYP2B6: Life Technologies and Expression Analysis (LTEA) Assay for Cytochrome P450 (CYP2B6) using HepaRG (AID 2283481)
In short: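 Human HepaRG, 48 h dosing, 0.5% DMSO vehicle, top dose 100 uM. CYP2B6 transcript by qRT-PCR, housekeeping-normalized, bidirectional curve fit.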

CYP2C8 (gene 1558) = assay: LTEA_HepaRG_CYP2C8: Life Technologies and Expression Analysis (LTEA) Assay for CYP2C8 using HepaRG (AID 2283483)
In short: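 This is a transcriptional endpoint in HepaRG cultures: 48 h exposure, highest concentration 100 uM. CYP2C8 mRNA is quantified by TaqMan qRT-PCR.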

CYP2C9 (gene 1559) = assay: LTEA_HepaRG_CYP2C9: Life Technologies and Expression Analysis (LTEA) Assay for CYP2C9 using HepaRG (AID 2283484)
In short: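 Eight-point concentration-response (highest 100 uM, half-log dilutions) in HepaRG cells for 48 h; CYP2C9 expression by qRT-PCR normalized to ACTB, GAPDH, POLR2A. Bidirectional fit, DMSO baseline.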

CYP2E1 (gene 1571) = assay: LTEA_HepaRG_CYP2E1: Life Technologies and Expression Analysis (LTEA) Assay for CYP2E1 using HepaRG (AID 2283485)
In short: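 Readout is qRT-PCR of CYP2E1 mRNA, normalized to three housekeeping genes and fitted bidirectionally against 0.5% DMSO. HepaRG cells were dosed 48 h at eight concentrations, highest 100 uM with half-log dilutions.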

CYP4A11 (gene 1579) = assay: LTEA_HepaRG_CYP4A11: Life Technologies and Expression Analysis (LTEA) Assay for CYP4A11 using HepaRG (AID 2283486)
In short: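 Human hepatic HepaRG cultures receive duplicate 48 h exposures across a concentration-response series topping at 100 uM. Expression changes in CYP4A11 are measured by qRT-PCR relative to DMSO controls.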

[8] = read-out: Cytochrome P450 3A4 (Homo sapiens) (UniProt P08684); assay: LTEA_HepaRG_CYP3A4: Life Technologies and Expression Analysis (LTEA) Assay for CYP3A4 using HepaRG (AID 2283487)
In short: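 HepaRG, 48 h exposure, 8-pt CRC from 100 uM (half-log), 0.5% DMSO, duplicates; serum-free induction medium. Readout: CYP3A4 mRNA, qRT-PCR, ACTB/GAPDH/POLR2A normalization. Bidirectional fit vs DMSO.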

[9] = read-out: DNA damage-inducible transcript 3 (DDIT3), DDIT3 (gene 1649); assay: LTEA_HepaRG_DDIT3: Life Technologies and Expression Analysis (LTEA) Assay for DNA damage-inducible transcript 3 (DDIT3) using HepaRG (AID 2283488)
In short: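 Cells are human HepaRG liver cells treated for 48 h with eight half-log concentrations up to 100 uM in 0.5% DMSO. Transcript levels come from qRT-PCR normalized to three housekeeping genes, with activity fitted in both directions relative to vehicle.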

[10] = read-out: Pro-epidermal growth factor (Homo sapiens) (UniProt P01133); assay: LTEA_HepaRG_EGF: Life Technologies and Expression Analysis (LTEA) Assay for Epidermal growth factor (EGF) using HepaRG (AID 2283489)
In short: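 Concentration-response mRNA assay: HepaRG cells dosed 48 h (max 100 uM, 0.5% DMSO), EGF measured by qRT-PCR and normalized to ACTB/GAPDH/POLR2A.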

[11] = read-out: Ezrin (EZR), EZR (gene 7430); assay: LTEA_HepaRG_EZR: Life Technologies and Expression Analysis (LTEA) Assay for Ezrin (EZR) using HepaRG (AID 2283491)
In short: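 Read-out is EZR transcript level by qRT-PCR, normalized to three housekeeping genes and fitted bidirectionally against the DMSO control. Human HepaRG cells received test chemicals for 48 h at eight half-log concentrations up to 100 uM in 0.5% DMSO.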

[12] = read-out: Cytochrome P450 3A7 (Homo sapiens) (UniProt P24462); assay: LTEA_HepaRG_CYP3A7: Life Technologies and Expression Analysis (LTEA) Assay for CYP3A7 using HepaRG (AID 2283492)
In short: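 qRT-PCR of CYP3A7 in HepaRG lysates after 48 h treatment; concentration-response (8 points, max 100 uM) analysed bidirectionally relative to 0.5% DMSO controls.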

CYP3A5 (gene 1577) = assay: LTEA_HepaRG_CYP3A5: Life Technologies and Expression Analysis (LTEA) Assay for CYP3A5 using HepaRG (AID 2283493)
In short: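 Human HepaRG hepatic cells receive 48 h chemical treatment at eight concentrations (half-log steps from 100 uM) in 0.5% DMSO. Expression of CYP3A5 is quantified by Fluidigm qRT-PCR and normalized to three reference genes.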

[13] = read-out: Cytochrome P450 2C19 (Homo sapiens) (UniProt P33261); assay: LTEA_HepaRG_CYP2C19: Life Technologies and Expression Analysis (LTEA) Assay for CYP2C19 using HepaRG (AID 2283482)
In short: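 Endpoint: CYP2C19 mRNA change, bidirectional fit vs 0.5% DMSO. Cells: HepaRG, 48 h exposure, eight-point series topping at 100 uM. Quantitation: qRT-PCR normalized to ACTB, GAPDH, POLR2A.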

[14] = read-out: Early growth response protein 1 (EGR1) transcription factor, EGR1 (gene 1958); assay: LTEA_HepaRG_EGR1: Life Technologies and Expression Analysis (LTEA) Assay for Early growth response protein 1 (EGR1) transcription factor using HepaRG (AID 2283490)
In short: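 EGR1 expression change in human HepaRG after 48 h chemical exposure, assessed by housekeeping-normalized qRT-PCR; concentration-response up to 100 uM, fitted in both directions against DMSO controls.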

Measured: AC50

Sequence of Apoptosis regulator Bcl-2 (Homo sapiens) (P10415 whole entry, looked up): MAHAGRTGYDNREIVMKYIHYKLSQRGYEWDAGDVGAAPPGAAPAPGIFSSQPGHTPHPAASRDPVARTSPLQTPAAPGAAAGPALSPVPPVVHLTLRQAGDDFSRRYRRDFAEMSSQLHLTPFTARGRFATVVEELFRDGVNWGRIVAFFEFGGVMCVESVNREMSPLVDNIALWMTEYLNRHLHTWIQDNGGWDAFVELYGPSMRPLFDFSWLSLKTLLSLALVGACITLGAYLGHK
Sequence of Cytochrome P450 3A7 (Homo sapiens) (P24462 whole entry, looked up): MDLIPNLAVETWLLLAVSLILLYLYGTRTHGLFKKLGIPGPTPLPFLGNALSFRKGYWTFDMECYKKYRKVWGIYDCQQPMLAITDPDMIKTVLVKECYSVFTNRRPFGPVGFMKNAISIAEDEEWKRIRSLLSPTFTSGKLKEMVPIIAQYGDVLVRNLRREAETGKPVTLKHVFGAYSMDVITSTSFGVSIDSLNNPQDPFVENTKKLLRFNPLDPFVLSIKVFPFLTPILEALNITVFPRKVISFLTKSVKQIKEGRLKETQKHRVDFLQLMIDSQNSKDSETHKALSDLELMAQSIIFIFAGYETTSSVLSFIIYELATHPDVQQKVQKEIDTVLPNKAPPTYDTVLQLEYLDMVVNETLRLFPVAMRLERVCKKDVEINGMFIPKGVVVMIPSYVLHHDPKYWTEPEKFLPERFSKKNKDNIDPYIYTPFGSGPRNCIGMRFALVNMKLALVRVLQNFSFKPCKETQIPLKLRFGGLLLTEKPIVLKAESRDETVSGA
Sequence of Cytochrome P450 3A4 (Homo sapiens) (P08684 whole entry, looked up): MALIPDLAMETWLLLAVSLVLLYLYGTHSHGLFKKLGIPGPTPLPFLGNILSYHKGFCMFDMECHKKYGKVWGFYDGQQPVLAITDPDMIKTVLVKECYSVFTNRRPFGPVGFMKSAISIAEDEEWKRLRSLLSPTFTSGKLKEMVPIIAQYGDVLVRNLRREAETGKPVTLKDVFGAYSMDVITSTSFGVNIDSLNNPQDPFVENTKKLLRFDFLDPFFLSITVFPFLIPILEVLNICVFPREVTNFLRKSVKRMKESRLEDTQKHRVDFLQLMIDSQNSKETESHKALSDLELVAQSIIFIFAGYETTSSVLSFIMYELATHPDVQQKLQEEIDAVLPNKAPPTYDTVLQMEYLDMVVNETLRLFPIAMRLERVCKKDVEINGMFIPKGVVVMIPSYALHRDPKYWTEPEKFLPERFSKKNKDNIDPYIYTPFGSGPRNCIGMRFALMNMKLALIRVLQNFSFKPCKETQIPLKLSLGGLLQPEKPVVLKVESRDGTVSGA
Sequence of Cytochrome P450 2C19 (Homo sapiens) (P33261 whole entry, looked up): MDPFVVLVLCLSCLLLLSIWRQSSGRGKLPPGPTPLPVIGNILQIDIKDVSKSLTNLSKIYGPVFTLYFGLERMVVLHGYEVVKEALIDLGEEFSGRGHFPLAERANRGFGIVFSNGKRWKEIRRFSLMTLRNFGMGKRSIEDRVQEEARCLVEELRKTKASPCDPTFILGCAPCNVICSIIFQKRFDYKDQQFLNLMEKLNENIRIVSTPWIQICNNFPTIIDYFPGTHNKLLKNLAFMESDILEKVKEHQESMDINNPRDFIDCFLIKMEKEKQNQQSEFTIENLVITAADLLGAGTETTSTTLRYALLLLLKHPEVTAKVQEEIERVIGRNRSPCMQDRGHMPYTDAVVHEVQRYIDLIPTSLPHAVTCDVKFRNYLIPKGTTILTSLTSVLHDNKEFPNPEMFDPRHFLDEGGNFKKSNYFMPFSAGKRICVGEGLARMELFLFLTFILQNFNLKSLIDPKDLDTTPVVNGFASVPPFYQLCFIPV

CN(C)[C@@H]1C(=O)C(C(N)=O)=C(O)[C@@]2(O)C(=O)C3=C(O)c4c(O)cccc4[C@@](C)(O)[C@H]3[C@H](O)[C@@H]12
inactive: [1] | [2] | [3] | Caspase-3 (Homo sapiens) | [4] | [5] | [6] | [7] | CYP2C8 (gene 1558) | CYP2C9 (gene 1559) | CYP2E1 (gene 1571) | CYP4A11 (gene 1579) | [8] | [9] | [10] | [11] | [12] | CYP3A5 (gene 1577)
active: [7] 10 µM | CYP2E1 (gene 1571) 50 µM | CYP4A11 (gene 1579) 38.6 µM

CC1=NNC(=O)N(/N=C/c2cccnc2)C1
active: [5] 6.84 µM
not listed: CYP2C8 (gene 1558) | [14]
inactive: all other assays above

CCCSP(=O)(OCC)Oc1ccc(Br)cc1Cl (stereo not drawn)
active: [7] 13.4 µM | CYP2E1 (gene 1571) 40.4 µM
not listed: [13]
inactive: all other assays above
